# From PubChem BioAssay (NCATS)
# Inconclusive results are not listed. Entries that show only a call come without a potency. Calls of active or inactive are those of the source. The call rests on the fitted dose curve; in most records, active means well fitted inhibition curve with a large enough effect; inconclusive means small, poorly fitted or top-dose-only effect; inactive means flat fitted curve, though single readings scatter.
# Key:
# Assay in all cases: qHTS profiling for inhibitors of Plasmodium falciparum proliferation (AID 504749); further: nearly all actives have a fitted effect of over 60% in size
# Conditions in all cases: P. falciparum in erythrocytes, SYBR Green DNA, 72 h; series mostly up to 28.7 µM
# [1] = system: CP297
# How it was run: (§1)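 Three-day growth assay of blood-stage parasites in erythrocytes (0.3% parasitemia, 2.5% hematocrit) at 37 C, 5% CO2, quantified by SYBR Green DNA staining after overnight detergent lysis.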
# [2] = system: CP305
# How it was run: as §1
# [3] = system: CP325
# How it was run: as §1
# [4] = system: CP329
# How it was run: as §1
# [5] = system: CP335
# How it was run: as §1
# [6] = system: DFO2036
# How it was run: as §1
# [7] = system: DIV14
# How it was run: as §1
# [8] = system: DIV17
# How it was run: as §1
# [9] = system: DIV30
# How it was run: as §1
# [10] = system: Dd2
# How it was run: as §1
# [11] = system: ECU
# How it was run: as §1
# [12] = system: FAB9
# How it was run: as §1
# [13] = system: GB4
# How it was run: as §1
# [14] = system: HB3
# How it was run: as §1
# [15] = system: ICS
# How it was run: as §1
# [16] = system: JCK
# How it was run: as §1
# [17] = system: N140
# How it was run: as §1
# [18] = system: P93_24
# How it was run: as §1
# [19] = system: P94_40
# How it was run: as §1
# [20] = system: CP315
# How it was run: as §1
# Potency means the concentration at half of the fitted maximal effect.
SMILES,outcome [1],Potency [2],outcome [3],outcome [4],Potency [5],Potency [6],Potency [7],Potency [8],outcome [9],Potency [10],Potency [11],Potency [12],Potency [13],Potency [14],Potency [15],Potency [16],Potency [17],Potency [18],Potency [19],outcome [20]
COC(=O)c1ccc(O)cc1,inactive,inactive,inactive,inactive,inactive,inactive,inactive,inactive,inactive,inactive,inactive,inactive,inactive,inactive,inactive,inactive,inactive,inactive,inactive,
CCCNC(C)(C)COC(=O)c1ccccc1,inactive,inactive,inactive,inactive,,inactive,inactive,inactive,inactive,inactive,inactive,inactive,,inactive,inactive,inactive,inactive,inactive,inactive,inactive
N[C@@H](Cc1ccc(O)cc1)C(=O)O,inactive,inactive,,inactive,inactive,inactive,inactive,inactive,,inactive,inactive,inactive,inactive,inactive,inactive,inactive,inactive,inactive,inactive,inactive
NC(=O)CCCCC1CCSS1 (stereo not given),inactive,,inactive,inactive,inactive,inactive,,,,inactive,,inactive,,,,inactive,inactive,,,inactive
Cc1cc(OI)c(C(C)C)cc1-c1cc(C(C)C)c(OI)cc1C,,inactive,,inactive,,inactive,10.7 µM (active),13.5 µM (active),,10 µM (active),,inactive,13.5 µM (active),,,inactive,12.6 µM (active),,11.2 µM (active),inactive
Nc1ncnc(Nc2ccccc2)n1,inactive,inactive,inactive,inactive,,,inactive,,inactive,inactive,inactive,inactive,inactive,inactive,inactive,inactive,inactive,inactive,inactive,inactive
CN1C[C@@H]2C[C@H]1CN2c1cc2c(cc1F)c(=O)c(C(=O)O)cn2C1CC1,,,,,1.2 µM (active),,,inactive,,1.41 µM (active),,inactive,,inactive,,inactive,,1.58 µM (active),,
O=C(O)CCC(=O)O,inactive,inactive,inactive,inactive,,inactive,inactive,inactive,inactive,inactive,inactive,inactive,inactive,inactive,inactive,inactive,inactive,inactive,inactive,inactive
C[C@H]1COc2c(C3(N)CC3)c(F)cc3c(=O)c(C(=O)O)cn1c23,,inactive,inactive,inactive,,inactive,,inactive,inactive,inactive,inactive,inactive,,inactive,inactive,inactive,inactive,inactive,inactive,inactive
COc1nccnc1NS(=O)(=O)c1ccc(N)cc1,inactive,inactive,inactive,inactive,inactive,inactive,inactive,inactive,inactive,inactive,inactive,inactive,inactive,inactive,inactive,inactive,inactive,inactive,inactive,
CC(=O)N(CC(O)CO)c1c(I)c(C(=O)NCC(O)CO)c(I)c(C(=O)NCC(O)CO)c1I (stereo not given),inactive,inactive,inactive,inactive,,inactive,,,inactive,inactive,,inactive,,10 µM (active),7.08 µM (active),inactive,,,inactive,inactive
CCCCCCCCCCC(CO)CCCCCCCC (stereo not given),inactive,,inactive,inactive,inactive,inactive,,,inactive,inactive,inactive,inactive,,inactive,8.91 µM (active),inactive,inactive,,inactive,inactive
O=C(O)c1ccccc1C(=O)Nc1ccc(S(=O)(=O)Nc2nccs2)cc1,,inactive,inactive,inactive,inactive,inactive,inactive,inactive,inactive,inactive,inactive,inactive,inactive,inactive,inactive,inactive,inactive,inactive,inactive,inactive
COc1ccccc1OC(=O)Oc1ccccc1OC,,inactive,inactive,inactive,inactive,inactive,inactive,inactive,inactive,inactive,inactive,inactive,inactive,inactive,inactive,inactive,inactive,inactive,inactive,inactive
NC(=O)c1ccc([N+](=O)[O-])cc1Cl,inactive,inactive,inactive,inactive,,inactive,,,inactive,inactive,,inactive,,12.6 µM (active),4.47 µM (active),inactive,,,inactive,inactive
O=C1c2ccccc2C(=O)C1c1ccc(Br)cc1,inactive,inactive,inactive,inactive,,,,,inactive,11.2 µM (active),,inactive,9.53 µM (active),inactive,11.2 µM (active),inactive,inactive,,10 µM (active),
O=C(Cn1ccnc1[N+](=O)[O-])NCCO,,inactive,inactive,inactive,inactive,inactive,inactive,inactive,inactive,inactive,inactive,inactive,inactive,inactive,inactive,inactive,inactive,inactive,inactive,inactive
CC(CN(C)C)C(C)(O)Cc1ccc(Cl)cc1 (stereo not given),,,,,,inactive,,6.01 µM (active),,7.94 µM (active),,inactive,6.75 µM (active),inactive,,inactive,,,,inactive
Nc1c2c(nc3c1CCC3)CCCC2,,15.1 µM (active),,,,,13.5 µM (active),15.1 µM (active),,12.6 µM (active),,,16.9 µM (active),10 µM (active),12.6 µM (active),,,,11.2 µM (active),
CC1CCN(CCCC(=O)c2ccc(F)cc2)CC1,inactive,inactive,inactive,inactive,,inactive,,,inactive,inactive,inactive,inactive,inactive,inactive,inactive,inactive,inactive,inactive,inactive,inactive
Cc1c(NC(=O)c2cccnc2)c(=O)n(-c2ccccc2)n1C,inactive,inactive,inactive,inactive,inactive,inactive,inactive,inactive,inactive,inactive,inactive,inactive,inactive,inactive,inactive,inactive,inactive,inactive,inactive,
CCN1CC(CCN2CCOCC2)C(c2ccccc2)(c2ccccc2)C1=O (stereo not given),,inactive,inactive,inactive,,inactive,,inactive,inactive,12.6 µM (active),,inactive,,inactive,,inactive,,,,inactive
O=C(/C=C/c1ccccc1)OCc1ccccc1,inactive,inactive,inactive,inactive,,inactive,inactive,inactive,inactive,inactive,inactive,inactive,inactive,inactive,,inactive,inactive,inactive,inactive,inactive
Cc1cc(O)cc(C)c1Cl,inactive,,inactive,inactive,,,,,,,,inactive,,,3.55 µM (active),,,,,inactive
Cc1c(Cn2ccnc2)c2ccccc2n1CCC(=O)O,inactive,inactive,,inactive,inactive,inactive,inactive,inactive,inactive,inactive,inactive,inactive,inactive,inactive,inactive,inactive,inactive,inactive,inactive,inactive
Cc1onc(-c2ccccc2)c1-c1ccc(S(N)(=O)=O)cc1,inactive,inactive,inactive,inactive,inactive,inactive,inactive,inactive,inactive,inactive,inactive,inactive,inactive,inactive,inactive,inactive,inactive,inactive,inactive,
NCc1ccc(S(N)(=O)=O)cc1,inactive,inactive,inactive,inactive,,inactive,,,inactive,inactive,inactive,inactive,,3.98 µM (active),2.51 µM (active),inactive,inactive,,inactive,inactive
O=C(OOC(=O)c1ccccc1)c1ccccc1,,inactive,inactive,inactive,inactive,inactive,inactive,inactive,inactive,inactive,inactive,inactive,inactive,inactive,inactive,inactive,inactive,inactive,inactive,inactive
